Our source for the growth values is PubChem BioAssay (NCI).

Among the test systems are SR leukemia; RPMI-8226 leukemia; OVCAR-8 ovarian; OVCAR-5 ovarian; OVCAR-4 ovarian; SK-OV-3 ovarian; IGROV1 ovarian; OVCAR-3 ovarian; HS 578T breast; NCI/ADR-RES ovarian; T-47D breast; BT-549 breast; SW-620 colon; MCF7 breast; HCT-116 colon; HCC-2998 colon; KM12 colon; MDA-MB-435 melanoma.
Holding throughout (assay): NCI-60 one-dose screen, 48 h (100 = growth as untreated, 0 = no growth, -100 = all killed)
Common to all, as to conditions: 10 µM unless noted

Structures are written as SMILES. Compounds without any hit were thinned out: in the full panel of roughly 83,000, 20% have a hit.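 Step 1: grow cells in 96-well plates. Step 2: add test compound at a single concentration. Step 3: incubate 48 h. Step 4: record percent growth.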 Unmarked numbers belong to inactive results. Calls of active or inactive are those of the source. The calls were made as follows: active = growth percent below 10; inactive = the rest.

On to `O=C(/C=C(/C=C/c1coc2ccccc12)OB(F)F)/C=C/c1coc2ccccc12`, for which the growth in the assay on SR leukemia was 48.8%; with RPMI-8226 leukemia it was 84.9%; in the assay on OVCAR-8 ovarian, 87.7%; in the assay on OVCAR-5 ovarian, 113%; in the assay on OVCAR-4 ovarian it was 107%; in the assay on SK-OV-3 ovarian it was 122%. Besides, the growth in the assay with IGROV1 ovarian was 97.5%; in the assay on OVCAR-3 ovarian, 58.2%; in the assay on HS 578T breast, 91.4%; in the assay on NCI/ADR-RES ovarian it was 102%; in the assay with T-47D breast, 88.1%; in the assay with BT-549 breast it was 99.3%. Besides, the growth is 86.3% with SW-620 colon; 82.8% in the assay on MCF7 breast; 75.3% with HCT-116 colon; 98.8% in the assay with HCC-2998 colon; 91.3% in the assay on KM12 colon.
Consider `O=C(Cc1ccc(/C=C/C(=O)c2nccs2)cc1)Nc1ccccc1`, for which the growth is 2.31% (active) with SR leukemia; 67% in the assay with RPMI-8226 leukemia; 90.5% in the assay with OVCAR-8 ovarian; 99.9% with OVCAR-5 ovarian; 97.2% with OVCAR-4 ovarian; 112% in the assay on SK-OV-3 ovarian. Moreover, the growth with IGROV1 ovarian was 91.7%; with OVCAR-3 ovarian, 88.9%; with HS 578T breast, 88.5%; in the assay on NCI/ADR-RES ovarian, 101%; with T-47D breast, 92.8%; in the assay with BT-549 breast, 93%. Also, the growth is 100% in the assay on MDA-MB-435 melanoma; 84.4% with MCF7 breast; -43.8% (active) with HCT-116 colon; 105% in the assay on HCC-2998 colon; 70.7% with KM12 colon.
Consider `O=C(Nc1ccc(F)cc1)Nc1ccc(NC(=O)c2cc(Cl)nc3ccccc23)cc1`, for which the growth with SR leukemia is 74.1%; with RPMI-8226 leukemia, 26.5%; in the assay on OVCAR-8 ovarian, 42.9%; in the assay with OVCAR-5 ovarian, 92.9%; with OVCAR-4 ovarian, 51.2%; in the assay on SK-OV-3 ovarian, 59.8%. Moreover, the growth with IGROV1 ovarian was 52.6%; with OVCAR-3 ovarian, 12.2%; in the assay with HS 578T breast, 9.05% (active); with NCI/ADR-RES ovarian, 99.7%; in the assay with T-47D breast, 42.9%; with BT-549 breast it was 37.2%. Also, the growth is 73.8% in the assay on MDA-MB-435 melanoma; 69% with MCF7 breast; 56.9% in the assay with HCT-116 colon; 51% in the assay with HCC-2998 colon; 58.5% with KM12 colon.
For the compound `COc1cc2nc(-c3ccc(Cl)cc3)cc(OCCCN3CCCCC3)c2cc1OC`, the growth with SR leukemia is 9.98% (active); in the assay on RPMI-8226 leukemia, 21%; in the assay with OVCAR-8 ovarian it was 49.8%; in the assay with OVCAR-5 ovarian, 49.3%; in the assay on OVCAR-4 ovarian, 61.7%; with SK-OV-3 ovarian it was 78.9%. The growth in the assay with IGROV1 ovarian was 33.2%; with OVCAR-3 ovarian, 72%; in the assay on HS 578T breast, 62.1%; in the assay on NCI/ADR-RES ovarian, 46.4%; in the assay with T-47D breast, 35.4%; with BT-549 breast, 40.9%. Moreover, the growth in the assay with MDA-MB-435 melanoma is -22.5% (active); with MCF7 breast, 45.8%; in the assay on HCT-116 colon, 22.9%; in the assay with HCC-2998 colon, 67.7%; with KM12 colon, 44.6%.
Take `COc1ccc(C/C(C)=C(/c2ccc(OCCCN(C)C)cc2)c2ccc(OC(C)=O)cc2)cc1`: the growth is 9.44% (active) in the assay on SR leukemia; 79.2% in the assay with RPMI-8226 leukemia; 95.5% with OVCAR-8 ovarian; 85.7% in the assay with OVCAR-5 ovarian; 79.6% in the assay with OVCAR-4 ovarian; 88% with SK-OV-3 ovarian. Besides, the growth in the assay on IGROV1 ovarian was 58.4%; with OVCAR-3 ovarian it was 91.1%; with HS 578T breast it was 64.1%; with NCI/ADR-RES ovarian it was 92.3%; with T-47D breast, 56.4%; in the assay with BT-549 breast, 89%. Also, the growth is 87.8% in the assay with SW-620 colon; 18.1% in the assay with MCF7 breast; 55.3% with HCT-116 colon; 70.3% in the assay on HCC-2998 colon; 80.7% in the assay with KM12 colon.
For the compound `CC(=O)Nc1cccc(-c2ccc3c(c2)NC(=O)/C3=C\c2ccc[nH]2)c1`, the growth with SR leukemia was 9.65% (active); in the assay with RPMI-8226 leukemia, 15.8%; with OVCAR-8 ovarian, 56.4%; in the assay on OVCAR-5 ovarian it was 38.4%; in the assay on OVCAR-4 ovarian it was 53.1%; with SK-OV-3 ovarian, 48.8%. The growth in the assay on IGROV1 ovarian is 43.4%; in the assay on OVCAR-3 ovarian, 69.6%; with HS 578T breast, 64.6%; in the assay on NCI/ADR-RES ovarian, 49.6%; in the assay with T-47D breast, 17.7%; in the assay with BT-549 breast it was 43.2%. Besides, the growth in the assay on MDA-MB-435 melanoma was 25.6%; in the assay on MCF7 breast it was 17.8%; with HCT-116 colon, 37%; in the assay on HCC-2998 colon, 57.1%; in the assay with KM12 colon, 14.5%.
Turning to `COc1ccc(C(=O)Cn2c(C(=O)c3ccccc3)nc3ccccc32)cc1`, the growth in the assay with SR leukemia was 13%; in the assay on RPMI-8226 leukemia, -6.46% (active); with OVCAR-8 ovarian, 49.3%; in the assay on OVCAR-5 ovarian it was 62%; in the assay with OVCAR-4 ovarian, 40.4%; in the assay with SK-OV-3 ovarian, 73%. Further, the growth with IGROV1 ovarian is 10.1%; in the assay on OVCAR-3 ovarian, 5.28% (active); in the assay with HS 578T breast, -7.32% (active); with NCI/ADR-RES ovarian it was -28.3% (active); in the assay with T-47D breast, 38.1%; in the assay with BT-549 breast, 51.7%. In addition, the growth is -43.3% (active) in the assay on MDA-MB-435 melanoma; 17.5% with MCF7 breast; 15.7% in the assay with HCT-116 colon; 26.5% with HCC-2998 colon; 20.4% in the assay with KM12 colon.
For `OCc1cnc2ccccc2c1NC1CCCCCC1`, the growth in the assay on SR leukemia was 91.4%; in the assay on RPMI-8226 leukemia, 75%; with OVCAR-8 ovarian it was 84.7%; in the assay with OVCAR-5 ovarian, 100%; with OVCAR-4 ovarian, 86.3%; in the assay on SK-OV-3 ovarian it was 97.7%. For the same compound, the growth is 95.5% with IGROV1 ovarian; 89.5% with OVCAR-3 ovarian; 90.5% in the assay on HS 578T breast; 57.5% with NCI/ADR-RES ovarian; 65% in the assay with T-47D breast; 105% in the assay with BT-549 breast. The growth with MDA-MB-435 melanoma is 91.4%; in the assay with MCF7 breast, 73.5%; in the assay on HCT-116 colon, 77.9%; with HCC-2998 colon, 111%; in the assay with KM12 colon it was 96.4%.
